The source made the active and inactive calls.
Assays:
[1] = binders of probe aFSTL3 on microarray, primary screen, stem cell growth factor project, biochemical, small-molecule microarray, fluorescence 635/667 (AID 1064); settings: higher = more signal;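 note: measures binding of the biotinylated anti-FSTL3 antibody to printed compounds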
[2] = binders from COS7 lysate, DM2A8 probe, primary screen, torsin A project, cell lysate, small-molecule microarray, fluorescence 635/667 (AID 1065); settings: higher = more signal, COS7 lysate expressing mutant human TOR1A
[3] = binders of probe aFGF2 on microarray, primary screen, stem cell growth factor project, biochemical, small-molecule microarray, fluorescence 635/667 (AID 1067); settings: higher = more signal;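 note: measures binding of biotinylated aFGF2 protein to printed compounds on slides; z-score merges feature fluorescence and signal-to-noise across triplicate slides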
[4] = binders of probe aFGF10 on microarray, primary screen, stem cell growth factor project, biochemical, small-molecule microarray, fluorescence 635/667 (AID 1071); settings: higher = more signal;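 note: score merges 667 nm spot intensity and signal to noise from triplicate slides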
[5] = biological target: Neurogenic locus notch homolog protein 2 (Homo sapiens) (UniProt Q04721); assay: Notch2 binders on small-molecule microarrays, primary screen, biochemical, small-molecule microarray, 635 nm fluorescence, stem cell growth factors (AID 1073); settings: Notch2 binding, higher = more signal
[6] = biological target: Pro-neuregulin-1, membrane-bound isoform (Homo sapiens) (UniProt Q02297); assay: NRG1 binders on small-molecule microarrays, primary screen, psychiatric disease protein project, biochemical, small-molecule microarray, fluorescence 635/667 (AID 1075); settings: NRG1 binding, 635 nm fluorescence, higher = more signal;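 note: score combines 667 nm spot fluorescence with signal to noise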
[7] = tested on: Neuregulin-1 EGF-like domain; assay: binders of neuregulin-1 EGF-like domain, primary screen, biochemical, small-molecule microarray, 635 nm fluorescence (AID 1081); settings: small-molecule microarray binding, higher = more signal;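 note: binding of the protein to compounds printed on small-molecule microarray slides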
[8] = FRG1 promoter luciferase signal modulators, primary screen, FRG1 inhibition for FSHD, cell-based, C2C12 myotubes, firefly/Renilla luciferase, luminescence (AID 1084); settings: higher = more signal, called active from +8 up or from −8 down
[9] = binders of probe aFST on microarray, primary screen, stem cell growth factor project, biochemical, small-molecule microarray, fluorescence 635/667 (AID 1086); settings: higher = more signal;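 note: score merges 667 nm fluorescence with signal-to-noise of each printed compound spot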
[10] = binders of probe aHhip on microarray, primary screen, stem cell growth factor project, biochemical, small-molecule microarray, fluorescence 635/667 (AID 1087); settings: higher = more signal;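 note: score merges spot fluorescence at 667nm with spot signal to noise ratio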
[11] = tested on: PRMT1 (protein arginine N-methyltransferase 1); assay: PRMT1 binders on small-molecule microarrays, primary screen, biochemical, small-molecule microarray, 635 nm fluorescence (AID 1088); settings: small-molecule microarray binding, higher = more signal;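 note: binding of Prmt1 protein to compounds spotted on small-molecule microarray slides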
[12] = yeast growth modulation, basal conditions, primary screen, YJM789 clinical isolate, OD600, 24 h (AID 1089);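 note: growth of clinical yeast isolate S. cerevisiae YJM 789 seeded 1000 cells per well; test concentration not given here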; settings: S. cerevisiae YJM789 growth, higher = more signal, called active from +8 up or from −8 down
[13] = fission yeast growth modulation, primary screen, strain 972, OD600, 24 h, no modulator (AID 1090);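 note: basal condition with compound alone and no growth modifier present; test concentration not given here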; settings: S. pombe 972 growth, higher = more signal, called active from +8 up or from −8 down
[14] = S. cerevisiae growth modulation with rapamycin, primary screen, strain BY4716, OD600, 96 h (AID 1091); settings: higher = more signal, called active from +8 up or from −8 down; note: test concentration not given here
[15] = biological target: Torsin-1A-interacting protein 2 (Homo sapiens) (UniProt Q8NFQ8); assay: LULL1 binders on small-molecule microarray, primary screen, cell lysate, human LULL1 lysate, 635/667 nm fluorescence (AID 1092); settings: hLULL1 lysate binding, 635 nm fluorescence, higher = more signal;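 note: probe is lysate of COS7 cells overexpressing human LULL1; score merges per-feature 667 nm fluorescence with signal-to-noise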
[16] = E. coli growth modulation, two-sided OD650, primary screen, E. coli filamentation project, strain DRC41, 24 h (AID 1093); settings: OD650, 24 h, higher = more signal, called active from +8 up or from −8 down;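 note: MC1000 strain lacking acrAB efflux and sulA so SOS filamentation is blocked; test concentration not given here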
[17] = small-molecule microarray binders of probe aLefty2, primary screen, biochemical, biotinylated probe, 635/667 nm fluorescence (AID 1094); settings: higher = more signal;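 note: score merges spot fluorescence near 667 nm with spot signal-to-noise ratio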
[18] = tested on: Noggin (protein binding on small-molecule microarray); assay: Noggin binders on small-molecule microarray, primary screen, biochemical, 635/667 nm fluorescence (AID 1095); settings: 635 nm fluorescence, higher = more signal;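 note: score merges 667 nm feature fluorescence with signal to noise over triplicate slides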
[19] = biological target: Neurogenic locus notch homolog protein 3 (Homo sapiens) (UniProt Q9UM47); assay: NOTCH3 binders on small-molecule microarray, primary screen, biochemical, 635/667 nm fluorescence (AID 1096); settings: NOTCH3 binding, 635 nm fluorescence, higher = more signal
[20] = small-molecule microarray binders of probe aEGFR, primary screen, biochemical, biotinylated probe, 635/667 nm fluorescence (AID 1097); settings: higher = more signal;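 note: probe is a biotinylated anti-EGFR antibody binding compounds printed on slides; score combines fluorescence near 667 nm and signal to noise of each spot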

Chain of Torsin-1A-interacting protein 2 (Homo sapiens) (Q8NFQ8 whole entry, looked up): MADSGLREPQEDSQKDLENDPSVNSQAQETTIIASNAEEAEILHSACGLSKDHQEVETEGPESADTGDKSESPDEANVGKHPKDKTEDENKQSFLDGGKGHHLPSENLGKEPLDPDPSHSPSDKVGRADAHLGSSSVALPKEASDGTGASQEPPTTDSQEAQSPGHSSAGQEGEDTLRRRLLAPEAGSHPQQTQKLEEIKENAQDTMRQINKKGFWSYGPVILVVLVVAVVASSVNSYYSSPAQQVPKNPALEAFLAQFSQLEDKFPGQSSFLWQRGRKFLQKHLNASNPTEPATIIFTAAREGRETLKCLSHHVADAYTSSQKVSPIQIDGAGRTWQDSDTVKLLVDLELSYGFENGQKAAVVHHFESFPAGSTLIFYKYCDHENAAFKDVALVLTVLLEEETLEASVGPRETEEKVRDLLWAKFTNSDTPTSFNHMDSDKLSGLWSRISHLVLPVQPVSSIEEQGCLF
Chain of Neurogenic locus notch homolog protein 3 (Homo sapiens) (Q9UM47 whole entry, looked up): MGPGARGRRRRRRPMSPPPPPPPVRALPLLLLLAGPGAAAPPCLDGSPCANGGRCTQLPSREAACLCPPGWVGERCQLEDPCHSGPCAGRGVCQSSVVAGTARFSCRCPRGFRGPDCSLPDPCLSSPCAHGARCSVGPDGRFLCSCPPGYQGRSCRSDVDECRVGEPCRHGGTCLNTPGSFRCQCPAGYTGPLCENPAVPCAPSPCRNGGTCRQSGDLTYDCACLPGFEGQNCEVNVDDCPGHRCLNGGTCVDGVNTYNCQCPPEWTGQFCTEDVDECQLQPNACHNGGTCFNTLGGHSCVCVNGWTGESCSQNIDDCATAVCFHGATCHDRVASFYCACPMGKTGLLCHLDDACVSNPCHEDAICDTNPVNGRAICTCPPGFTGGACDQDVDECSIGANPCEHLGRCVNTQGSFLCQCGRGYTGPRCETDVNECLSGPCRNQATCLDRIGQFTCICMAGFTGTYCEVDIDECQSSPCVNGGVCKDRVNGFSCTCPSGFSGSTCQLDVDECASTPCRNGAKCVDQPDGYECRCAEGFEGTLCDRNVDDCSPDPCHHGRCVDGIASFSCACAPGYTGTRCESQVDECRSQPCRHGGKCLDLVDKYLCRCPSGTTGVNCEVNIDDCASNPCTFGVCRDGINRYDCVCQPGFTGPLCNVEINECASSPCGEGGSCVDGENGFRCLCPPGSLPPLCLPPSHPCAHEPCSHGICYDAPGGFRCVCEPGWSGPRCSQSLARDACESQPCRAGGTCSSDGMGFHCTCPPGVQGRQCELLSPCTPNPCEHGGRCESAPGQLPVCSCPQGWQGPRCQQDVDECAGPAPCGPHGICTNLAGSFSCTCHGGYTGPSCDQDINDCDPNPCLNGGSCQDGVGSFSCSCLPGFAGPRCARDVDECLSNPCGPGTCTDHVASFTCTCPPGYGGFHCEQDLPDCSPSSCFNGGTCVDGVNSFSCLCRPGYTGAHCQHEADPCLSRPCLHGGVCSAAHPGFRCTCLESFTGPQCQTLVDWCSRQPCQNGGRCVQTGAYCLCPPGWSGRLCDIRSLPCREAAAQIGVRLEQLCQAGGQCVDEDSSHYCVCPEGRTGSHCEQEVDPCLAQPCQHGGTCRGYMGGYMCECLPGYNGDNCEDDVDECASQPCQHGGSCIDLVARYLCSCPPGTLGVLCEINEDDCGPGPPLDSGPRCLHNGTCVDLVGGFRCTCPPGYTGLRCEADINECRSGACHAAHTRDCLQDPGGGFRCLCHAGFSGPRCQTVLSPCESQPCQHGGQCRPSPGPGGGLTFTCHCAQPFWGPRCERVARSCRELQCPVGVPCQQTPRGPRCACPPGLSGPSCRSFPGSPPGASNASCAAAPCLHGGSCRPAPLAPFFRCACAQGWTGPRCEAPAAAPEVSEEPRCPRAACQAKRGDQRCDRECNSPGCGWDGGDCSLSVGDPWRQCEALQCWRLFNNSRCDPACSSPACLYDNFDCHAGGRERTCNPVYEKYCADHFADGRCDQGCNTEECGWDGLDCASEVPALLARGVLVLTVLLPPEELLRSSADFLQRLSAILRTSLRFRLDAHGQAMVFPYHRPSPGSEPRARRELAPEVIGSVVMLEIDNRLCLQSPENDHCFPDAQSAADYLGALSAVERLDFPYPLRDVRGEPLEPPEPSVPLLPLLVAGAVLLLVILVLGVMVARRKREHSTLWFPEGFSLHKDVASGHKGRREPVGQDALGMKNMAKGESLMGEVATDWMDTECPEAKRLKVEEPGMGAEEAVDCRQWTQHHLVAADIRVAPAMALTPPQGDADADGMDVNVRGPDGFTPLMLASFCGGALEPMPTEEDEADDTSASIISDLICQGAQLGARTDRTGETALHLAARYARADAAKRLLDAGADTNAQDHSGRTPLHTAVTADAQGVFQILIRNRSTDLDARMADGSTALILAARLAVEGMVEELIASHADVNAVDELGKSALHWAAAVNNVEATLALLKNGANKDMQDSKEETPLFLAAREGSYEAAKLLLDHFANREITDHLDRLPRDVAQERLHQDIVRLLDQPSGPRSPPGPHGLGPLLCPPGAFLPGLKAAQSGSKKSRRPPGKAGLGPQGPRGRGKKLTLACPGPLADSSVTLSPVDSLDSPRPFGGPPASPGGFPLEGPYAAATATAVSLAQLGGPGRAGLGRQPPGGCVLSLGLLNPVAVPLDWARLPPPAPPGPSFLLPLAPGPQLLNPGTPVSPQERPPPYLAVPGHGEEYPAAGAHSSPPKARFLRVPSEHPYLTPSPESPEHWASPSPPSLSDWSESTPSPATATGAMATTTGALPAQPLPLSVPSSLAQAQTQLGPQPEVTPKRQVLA
Chain of Pro-neuregulin-1, membrane-bound isoform (Homo sapiens) (Q02297 whole entry, looked up, the tested form may be a part, canonical isoform): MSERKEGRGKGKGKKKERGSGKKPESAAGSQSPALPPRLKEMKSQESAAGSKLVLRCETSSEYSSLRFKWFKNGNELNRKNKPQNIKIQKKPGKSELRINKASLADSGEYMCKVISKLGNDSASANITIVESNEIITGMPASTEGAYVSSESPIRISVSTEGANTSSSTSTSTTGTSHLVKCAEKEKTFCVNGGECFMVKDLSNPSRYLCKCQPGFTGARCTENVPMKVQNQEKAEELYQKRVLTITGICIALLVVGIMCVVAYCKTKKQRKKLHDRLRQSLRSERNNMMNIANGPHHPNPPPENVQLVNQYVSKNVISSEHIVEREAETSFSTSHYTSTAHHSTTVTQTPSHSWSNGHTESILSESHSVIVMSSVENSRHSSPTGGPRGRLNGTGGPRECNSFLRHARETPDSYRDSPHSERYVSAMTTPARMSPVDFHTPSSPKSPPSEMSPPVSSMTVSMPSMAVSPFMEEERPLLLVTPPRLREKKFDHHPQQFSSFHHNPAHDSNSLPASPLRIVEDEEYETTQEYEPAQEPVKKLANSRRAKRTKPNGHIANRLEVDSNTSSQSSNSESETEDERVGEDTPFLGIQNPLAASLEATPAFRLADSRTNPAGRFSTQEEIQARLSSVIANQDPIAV

| SMILES | composite z-score [1] | composite z-score [2] | composite z-score [3] | composite z-score [4] | composite z-score [5] | composite z-score [6] | composite z-score [7] | z-score [8] | composite z-score [9] | composite z-score [10] | composite z-score [11] | z-score [12] | z-score [13] | z-score [14] | composite z-score [15] | z-score [16] | composite z-score [17] | composite z-score [18] | composite z-score [19] | composite z-score [20] |
| --- | --- | --- | --- | --- | --- | --- | --- | --- | --- | --- | --- | --- | --- | --- | --- | --- | --- | --- | --- | --- |
| COC(=O)c1c2oc(c1C(=O)OC)C(=O)N[C@H](Cc1ccccc1)Cn1nncc1C1(CCCCC1)NC(=O)N[C@H](CO)CC2 | -0.442 | 0.158 | -0.0853 | 0.108 | 0.0153 | -0.0781 | 0.646 | -1.33 (inactive) | 0.233 | -0.212 | 0.702 | 0.776 (inactive) | 0.414 (inactive) | -0.178 (inactive) | 1.03 | 1.17 (inactive) | -0.205 | 0.311 | 0.17 | -0.115 |
| C=CCC(OC(C)=O)[C@@H]1[C@@H](N(Cc2cc3ccccc3o2)C(=O)c2ccc(C)cc2)c2cc(OCCCO)ccc2N1C(=O)c1ccc(-c2ccccc2)cc1 (stereo not given in full) | -0.292 | 0.195 | 0.0337 | 0.18 | 0.127 | -0.158 | -0.491 | -1.35 (inactive) | -0.21 | 0.113 | -0.486 | -6.89 (inactive) | -1.27 (inactive) | -2.17 (inactive) | 0.666 | -0.818 (inactive) | 0 | 0.132 | -0.217 | -0.258 |
| C[N+](C)(C)CCCC[C@@H]1NC(=O)[C@H]2C[C@@H](C(=O)O)[C@@H](c3cccc(OCCO)c3)N2C1=O | 2.11 | 1.85 | 0.676 | 0.788 | 1.01 | 2.81 | 1.44 | -0.698 (inactive) | 1.65 | 1.88 | 1.54 | -1.28 (inactive) | -0.362 (inactive) | -0.498 (inactive) | 3.79 | 0.0136 (inactive) | 1.5 | 1.83 | 1.1 | 1.06 |
| NC(=O)[C@@]1(CCS(=O)(=O)c2ccccc2)N=C(c2ccc(OCCCO)cc2)O[C@H]1c1ccccc1 | 0.287 | 1.54 | 0.103 | 0.58 | 0.251 | 0.0342 | 1.3 | -1.19 (inactive) | 0.893 | -0.0645 | 1.54 | -0.0366 (inactive) | -1.58 (inactive) | -0.918 (inactive) | 3.6 | 0.515 (inactive) | -0.046 | -0.316 | 0.667 | -0.0703 |
| C#C[C@H]1Oc2ccccc2S(=O)(=O)N2CCC[C@@H]12 | 0.246 | 0.321 | -0.116 | -0.223 | -0.564 | -0.671 | -0.344 | -0.316 (inactive) | 0.0511 | 0.0373 | -0.513 | -0.346 (inactive) | -0.133 (inactive) | -1.55 (inactive) | -0.607 | -0.738 (inactive) | -0.0804 | 0.636 | -0.226 | -0.0564 |
| COc1ccc([Si](C)(C)[C@@H]2[C@@H](CCO)O[C@]3(C(=O)N(Cc4ccc(N5C(=O)c6cccc7cccc5c67)cc4)c4ccccc43)[C@H]2C)cc1 | 0.458 | 0.23 | -0.0566 | -0.383 | -0.35 | 0.995 | 0.695 | -3.01 (inactive) | -0.292 | -0.189 | 0.856 | 1.41 (inactive) | 1.54 (inactive) | 35.5 (active) | 0.854 | 0.631 (inactive) | -0.0728 | -0.753 | -0.017 | -0.208 |
| COC(=O)[C@@]1(Cc2ccc(OC)cc2)[C@H]2c3cc(C(=O)N(C)C)n(CCSCCO)c3C[C@H]2CN1C(=O)c1ccccc1 | 0.172 | -0.233 | 0.164 | 0.979 | 1.61 | 1.47 | 1.22 | -1.35 (inactive) | 0.547 | -0.04 | 0.359 | -0.526 (inactive) | 0.271 (inactive) | -0.251 (inactive) | 3.53 | -0.209 (inactive) | 0.162 | 0.281 | 1.13 | 0.31 |
| COC(=O)c1nc2oc1CC[C@@H](CO)NC(=O)N(C)Cc1cn(nn1)C[C@H](Cc1ccccc1)NC2=O | 0.0478 | -0.871 | -0.0982 | 0.0055 | 0.242 | 1.01 | 1.09 | -0.605 (inactive) | -0.324 | -0.226 | 0.594 | 0.654 (inactive) | -3.35 (inactive) | -0.858 (inactive) | 2.59 | 2.05 (inactive) | -0.139 | 1.04 | 0.175 | -0.181 |
| C=C(COC)/C(=C/C[C@H](OC(C)=O)c1ccccc1OCCO)c1cnc2ccccc2c1 | -0.419 | -0.288 | -0.0366 | 1.08 | 1.33 | 1.19 | 1.13 | -0.267 (inactive) | 0.101 | 0.142 | 0.826 | -0.837 (inactive) | 0.14 (inactive) | 1.29 (inactive) | 1.76 | 0.223 (inactive) | -0.171 | 0.556 | 0.76 | 0.436 |
| CN1C(=O)C2C=CC(C(O)c3ccccc3)N(NC(=O)OC(C)(C)C)C2C1=O (stereo not given) | -0.366 | 0.583 | 0.0728 | 0.268 | 1.34 | 0.871 | 0.792 | 1.82 (inactive) | 0.868 | -0.0645 | 0.408 | 0.382 (inactive) | 1.52 (inactive) | 1.45 (inactive) | 2.93 | -0.828 (inactive) | 0.0875 | -0.201 | 0.497 | 0.0182 |

From PubChem BioAssay
